PubChem BioAssay (NCI)
About 83,000 compounds went through this panel and 20% of them were active in at least one assay; those are over-represented in the sample as a whole.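 96-well plates, one dose, 48 hours. Percent growth reported; active if below 10.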 Unmarked numbers belong to inactive results. Calls of active or inactive are those of the source.

Experiments:
Test in all cases: NCI-60 one-dose screen, 48 h (100 = growth as untreated, 0 = no growth, -100 = all killed)
Conditions in all cases: 10 µM unless noted
EKVX NSCLC = tested on: EKVX NSCLC
SN12C renal = tested on: SN12C renal
UO-31 renal = tested on: UO-31 renal
TK-10 renal = tested on: TK-10 renal
ACHN renal = tested on: ACHN renal
CAKI-1 renal = tested on: CAKI-1 renal
A498 renal = tested on: A498 renal
CCRF-CEM leukemia = tested on: CCRF-CEM leukemia
MOLT-4 leukemia = tested on: MOLT-4 leukemia
SR leukemia = tested on: SR leukemia
RPMI-8226 leukemia = tested on: RPMI-8226 leukemia
OVCAR-8 ovarian = tested on: OVCAR-8 ovarian
OVCAR-5 ovarian = tested on: OVCAR-5 ovarian
OVCAR-4 ovarian = tested on: OVCAR-4 ovarian
SK-OV-3 ovarian = tested on: SK-OV-3 ovarian
IGROV1 ovarian = tested on: IGROV1 ovarian
OVCAR-3 ovarian = tested on: OVCAR-3 ovarian
NCI/ADR-RES ovarian = tested on: NCI/ADR-RES ovarian

Row | SMILES | growth (EKVX NSCLC) | growth (SN12C renal) | growth (UO-31 renal) | growth (TK-10 renal) | growth (ACHN renal) | growth (CAKI-1 renal) | growth (A498 renal) | growth (CCRF-CEM leukemia) | growth (MOLT-4 leukemia) | growth (SR leukemia) | growth (RPMI-8226 leukemia) | growth (OVCAR-8 ovarian) | growth (OVCAR-5 ovarian) | growth (OVCAR-4 ovarian) | growth (SK-OV-3 ovarian) | growth (IGROV1 ovarian) | growth (OVCAR-3 ovarian) | growth (NCI/ADR-RES ovarian)
1 | Cc1cc(C(=O)NOCCO)c(Nc2ccc(I)cc2F)n(C)c1=O | 56.7% | 68.3% | 46.3% | 48% | 64.3% | 40.6% | -14% (active) | 85% | 83.7% | 71.3% | 78.8% | 67.9% | 20.3% | 71.3% | 57.3% | 28% | 106% | 76.2%
2 | C/C(=C(/c1ccc(Cl)cc1)c1ccc(OCCN2CCCCC2)cc1)c1ccccc1 | 70.7% | 77% | 59.7% | 94.1% | 103% | 89.4% | 80.3% | 60.6% | 83.4% | 11.2% | 69.6% | 78.8% | 81.6% | 77.1% | 86% | 68.5% | 98.6% | 89.8%
3 | Nc1nc(N)c2nc(-c3cccc(O)c3)c(-c3cccc(O)c3)nc2n1 | 82.2% | 51.4% | 65.9% | 80.9% | 69.3% | 67.7% | 74.9% | 66.3% | 90.6% | 82% | 83.5% | 77.2% | 78.1% | 93.8% | 52.8% | 42.1% | 57.4% | 89.5%
4 | O=C(O)C1(Cc2cccc(Nc3nccs3)n2)CCC(Oc2cccc(Cl)c2F)CC1 (stereo unspecified) | 90.9% | 73.4% | 73.5% | 63.8% | 68.4% | 66.9% | 72% | 62.6% | 67.4% | 47.5% | 59.8% | 56.6% | 80.1% | 106% | 62.7% | 76.7% | 71.2% | 46.4%
5 | COc1cc(CCc2cc(NC(=O)c3ccc(N4C[C@@H](C)N[C@@H](C)C4)cc3)n[nH]2)cc(OC)c1 | 84.7% | 31.1% | 9.25% (active) | 57.6% | 39.5% | 20.4% | -1.03% (active) | 29.6% | 10.6% | -11% (active) | 41.5% | 58.4% | 29.7% | 49.6% | 25.6% | 16.7% | 78.8% | 91.3%
6 | C[C@@H](Oc1cc(-n2cnc3ccc(CN4CCN(C)CC4)cc32)sc1C(N)=O)c1ccccc1C(F)(F)F | 38.9% | 15.6% | 16.6% | 52.2% | 31.1% | 28.3% | -23% (active) | 6.03% (active) | -7.58% (active) | -19.6% (active) | 34.2% | 5.18% (active) | 19.9% | 33.8% | -2.74% (active) | 16.8% | 38% | 18.5%
7 | Cc1[nH]c(/C=C2\C(=O)Nc3ccc(F)cc32)c(C)c1C(=O)NC[C@H](O)CN1CCOCC1 | 44.9% | 27.6% | -1.44% (active) | 50.1% | 23.8% | 4.97% (active) | 30.5% | 33% | 15.7% | -2.38% (active) | 49.4% | 42.6% | 15.1% | 50.6% | 3.3% (active) | 19.6% | 70.3% | 64.7%
8 | COc1ccc(F)c(F)c1C(=O)c1cnc(NC2CCN(S(C)(=O)=O)CC2)nc1N | 2.22% (active) | 14.5% | -3.94% (active) | -7.34% (active) | 5.94% (active) | 13.1% | -53.4% (active) | 7.13% (active) | 6.48% (active) | 2.64% (active) | 0.261% (active) | 7.37% (active) | 12.6% | 8.36% (active) | 11.9% | 10.2% | 13.1% | 1.6% (active)
9 | COCc1c(-c2ccc(NC(=O)Nc3cc(C(F)(F)F)ccc3F)c(F)c2)c2c(N)ncnn2c1CN1CCOCC1 | -25.4% (active) | -10.8% (active) | -20% (active) | -43% (active) | -1.81% (active) | -11.4% (active) | -64.3% (active) | 5.76% (active) | -5.86% (active) | -9.37% (active) | -33.1% (active) | -28.6% (active) | -18.3% (active) | -6.98% (active) | -34.8% (active) | -21.6% (active) | 6.05% (active) | -21.4% (active)
10 | CN(c1ncccc1CNc1nc(Nc2ccc3c(c2)CC(=O)N3)ncc1C(F)(F)F)S(C)(=O)=O | 8.69% (active) | 9.55% (active) | -4.35% (active) | 0.859% (active) | -0.448% (active) | 12.1% | -16.6% (active) | 3.5% (active) | 0.451% (active) | -6.03% (active) | -7.65% (active) | 4.96% (active) | 7.36% (active) | -7.63% (active) | 5.63% (active) | 7.61% (active) | 15.1% | 56.2%
11 | FC(F)c1nc2ccccc2n1-c1nc(N2CCOCC2)nc(N2CCOCC2)n1 | 2.75% (active) | 8.54% (active) | -26.2% (active) | -27.9% (active) | -8.61% (active) | -11% (active) | -82.4% (active) | 8.99% (active) | 1.48% (active) | 1.58% (active) | 8.02% (active) | -8.56% (active) | 1.3% (active) | -17.1% (active) | -46% (active) | -37% (active) | -0.63% (active) | -12.9% (active)
12 | CN1CCN(CCOc2cc(OC3CCOCC3)c3c(Nc4c(Cl)ccc5c4OCO5)ncnc3c2)CC1 | 43.8% | 46.1% | 17.7% | 5.06% (active) | 12.5% | 21.7% | 49.4% | 84.3% | 56.2% | 38.7% | 95.1% | 55.6% | 29.1% | 95.8% | -14.6% (active) | -15.6% (active) | 59.3% | 60.7%
13 | Cn1cc(-c2ncnc3ccc(-c4cnc(Cl)c(NS(C)(=O)=O)c4)cc23)c2ccccc21 | 11.7% | 21.7% | -5.34% (active) | -1.34% (active) | 13.3% | 10.6% | -42.7% (active) | 23.9% | 7.73% (active) | 15.9% | 14.5% | 31% | 12.8% | 15.4% | -18.1% (active) | -24.3% (active) | 21.1% | 20.6%
14 | C[C@@H]1COCCN1c1cc(C2([S@](C)(=N)=O)CC2)nc(-c2ccnc3[nH]ccc23)n1 | 54.2% | 41% | 13.2% | 42.9% | 7.85% (active) | 28.9% | -21.2% (active) | 7.78% (active) | 7.26% (active) | 7.14% (active) | 32.4% | 30.7% | 34.5% | 30.3% | 4.16% (active) | 17.7% | 31.7% | 80.4%
15 | C1=C\COCc2cc(ccc2OCCN2CCCC2)Nc2nccc(n2)-c2cccc(c2)COC/1 | 0.564% (active) | -26.6% (active) | -29.2% (active) | 55.3% | 3.85% (active) | -44.8% (active) | -43.3% (active) | 4.28% (active) | -8.61% (active) | -8.75% (active) | -32% (active) | 6.66% (active) | -6.58% (active) | -4.87% (active) | -27.6% (active) | -18.7% (active) | 2.03% (active) | 0.945% (active)
16 | CC1(COc2ccc3c(c2)ncn3-c2ccc3cccc(N4CCC(N)CC4)c3n2)COC1 | 34.6% | 32.4% | -3.3% (active) | 32% | 2.83% (active) | 22.9% | 85.1% | 2.15% (active) | -4.11% (active) | -6.81% (active) | 0.988% (active) | 3.53% (active) | 10.3% | 29.2% | 54.2% | 22.7% | 37.2% | 51.5%
17 | CO[C@H]1C[C@@H]2CC[C@@H](C)[C@@](O)(O2)C(=O)C(=O)N2CCCC[C@H]2C(=O)O[C@H]([C@H](C)C[C@@H]2CC[C@@H](OC(=O)C(C)(CO)CO)[C@H](OC)C2)CC(=O)[C@H](C)/C=C(\C)[C@@H](O)[C@@H](OC)C(=O)[C@H](C)C[C@H](C)\C=C/C=C/C=C/1C | 36.8% | 34.8% | 15.3% | 26.1% | 32.6% | 30.9% | 8.36% (active) | 16.2% | 0.877% (active) | 3.69% (active) | 11.4% | 22.3% | 47.1% | 28.2% | 20.4% | 11.4% | 33.5% | 45.9%
